# Entries with a potency or affinity are not part of this list. Values without a mark were called inactive. No rule for the calls is given here.
# Assay: viability of Vero 76 cells – cell-based, set 3, cytotoxicity control, dose response (AID 602439)
# Details: Vero 76 cell viability; series mostly up to 50 µM; viability: at the top concentration
row,SMILES,viability [%]
1,O=C(Cc1ccccc1)Nc1nc2c(s1)CCCC2,94.1
2,O=c1c2cc([N+](=O)[O-])ccc2nc(CN2CCOCC2)n1-c1ccccc1F,96.3
3,CCN1CCN(Cc2nc3ccc([N+](=O)[O-])cc3c(=O)n2-c2ccccc2F)CC1,91.3
4,CN1CCN(Cc2nc3ccc([N+](=O)[O-])cc3c(=O)n2-c2ccccc2F)CC1,92.9
5,CN(C(=O)Cc1cccs1)c1nc2c(s1)CCCC2,93.3
6,O=C(Cc1cccs1)Nc1nc2ccccc2s1,92
7,CC(C)N1CCN(Cc2nc3ccc([N+](=O)[O-])cc3c(=O)n2-c2ccccc2F)CC1,91.7
8,O=C(Cc1cccs1)Nc1nccs1,101
